Test results taken from PubChem BioAssay (EPA / NIEHS).
Several values for one entry are separate records, joined by “and”; a condition that tells them apart may be missing. Equal entries are not always repeated. Some compounds were tested as several samples or in several runs, with calls that do not always agree. Activity calls are given as the source filed them. Rule for the calls: active = hit-call score of the fitted dose curve at least 0.9, where 1 is the maximum; inactive = score below 0.9.

Assays:
[1] = ATG_E_Box_CIS: Attagene CIS-FACTORIAL HepG2 Assay for human Enhancer Box (E-box) (AID 2282936); details: HepG2 E-box cis-reporter transcription, actives raise or lower the signal
Procedure, shortened: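 Measured 24 h post-dosing in HepG2 cells transfected with multiple cis-regulated reporter units, signal being reporter mRNA induction detected by fluorescent RT-PCR with capillary electrophoresis; gain or loss fitted against DMSO.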

[2] = ATG_M_61_CIS: Attagene CIS-FACTORIAL HepG2 Assay for M61 Transcription Factor (Internal Marker) (AID 2282937); details: HepG2 Attagene CIS-FACTORIAL M61 internal marker reporter; actives raise or lower the signal
Procedure, shortened: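 Transfect HepG2 with MRTUs; dose 24 h; isolate RNA; reverse-transcribe with DNase I treatment; PCR-amplify, FAM-label and cut with HpaI for 2 h at 37 C; resolve by CE. Bidirectional fitting against DMSO.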

[3] = ATG_EGR_CIS: Attagene CIS-FACTORIAL HepG2 Assay for human Early Growth Response 1 (EGR1) (AID 2282938); details: HepG2 Attagene CIS-FACTORIAL EGR reporter mRNA; actives raise or lower the signal
Procedure, shortened: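 After a 24 h treatment of transiently transfected HepG2 cells, total RNA was reverse-transcribed and reporter sequences PCR-amplified, labelled and run on capillary electrophoresis. Reporters sit under cis-regulatory promoters sensing endogenous factors.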

[4] = ATG_M_19_CIS: Attagene CIS-FACTORIAL HepG2 Assay for M19 Transcription Factor (Internal Marker) (AID 2282939); details: HepG2 Attagene CIS-FACTORIAL M19 internal marker reporter; actives raise or lower the signal
Procedure, shortened: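 Following a 24 h exposure, RNA from transfected HepG2 cells was reverse-transcribed, PCR-amplified with reporter-specific primers, end-labelled with 6-FAM and HpaI-digested before capillary separation. Values represent gain or loss versus DMSO.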

[5] = ATG_ERE_CIS: Attagene CIS-FACTORIAL HepG2 Assay for Estrogen Response Element (ERE) (AID 2282940); details: HepG2 ERE cis-reporter, Attagene RNA transcript; actives raise or lower the signal
Procedure, shortened: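 HepG2, transient cis-reporter units, 24 h exposure. RNA isolated, oligo(dT) RT, reporter-specific PCR, FAM extension, HpaI cut, CE detection. Gain/loss-of-signal vs DMSO.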

[6] = ATG_Ets_CIS: Attagene CIS-FACTORIAL HepG2 Assay for human Erythroblast Transformation Specific (ETS) (AID 2282941); details: HepG2 ETS cis-reporter transcription, actives raise or lower the signal
Procedure, shortened: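 Endogenous transcription factor activity read as reporter mRNA via RT-PCR and capillary electrophoresis, with gain or loss fitted bidirectionally against DMSO. Human HepG2 liver cells, transiently transfected CIS reporter constructs, 24 h exposure.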

[7] = biological target: Hepatocyte nuclear factor 3-beta (Homo sapiens) (UniProt Q9Y261); test: ATG_FoxA2_CIS: Attagene CIS-FACTORIAL HepG2 Assay for human Forkhead box A2 (FOXA2) (AID 2282942); details: HepG2 cis-reporter transcription factor activity, 24 h; actives raise or lower the signal
Sequence of Hepatocyte nuclear factor 3-beta (Homo sapiens) (Q9Y261 whole entry, looked up): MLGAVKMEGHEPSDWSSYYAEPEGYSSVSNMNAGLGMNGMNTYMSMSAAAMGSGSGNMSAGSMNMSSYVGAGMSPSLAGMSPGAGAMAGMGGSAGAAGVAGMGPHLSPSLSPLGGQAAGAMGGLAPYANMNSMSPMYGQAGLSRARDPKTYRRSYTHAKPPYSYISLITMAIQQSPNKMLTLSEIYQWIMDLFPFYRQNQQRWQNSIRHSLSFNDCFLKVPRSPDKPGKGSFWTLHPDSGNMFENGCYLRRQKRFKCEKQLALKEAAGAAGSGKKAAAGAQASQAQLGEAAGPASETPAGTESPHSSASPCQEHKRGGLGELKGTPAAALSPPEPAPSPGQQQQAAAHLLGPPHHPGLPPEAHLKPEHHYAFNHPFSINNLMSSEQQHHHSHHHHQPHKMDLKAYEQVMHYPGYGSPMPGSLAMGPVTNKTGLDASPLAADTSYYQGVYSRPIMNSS
Procedure, shortened: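 24 h dosing of HepG2 bearing cis-reporter constructs; mRNA readout by RT-PCR/CE fluorescence; bidirectional fit, DMSO baseline.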

[8] = ATG_FoxO_CIS: Attagene CIS-FACTORIAL HepG2 Assay for human Forkhead box O (FoxO) (AID 2282943); details: HepG2 Attagene cis-reporter, FoxO element, mRNA; actives raise or lower the signal
Procedure, shortened: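 Values reflect reporter mRNA induction or loss in HepG2 cells 24 h post-dosing, fitted bidirectionally with DMSO as negative control and baseline. Detection used RT-PCR and fluorescence capillary electrophoresis.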

[9] = ATG_GATA_CIS: Attagene CIS-FACTORIAL HepG2 Assay for human GATA Binding Protein (AID 2282944); details: HepG2 GATA cis-element reporter, Attagene multiplex mRNA; actives raise or lower the signal
Procedure, shortened: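 DMSO serves as negative control and baseline for bidirectional fitting of reporter mRNA changes. HepG2 cells bearing transiently transfected cis-promoter reporters were exposed 24 h; transcripts detected via RT-PCR and capillary electrophoresis.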

[10] = ATG_GLI_CIS: Attagene CIS-FACTORIAL HepG2 Assay for human Zinc Finger Protein GLI1 (AID 2282945); details: HepG2, Attagene cis-factorial reporter mRNA, GLI element; actives raise or lower the signal
Procedure, shortened: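 HepG2 cells transiently transfected with cis-promoter multiplexed reporter units report endogenous transcription factor activity. After 24 h chemical exposure, reporter mRNA was quantified by RT-PCR, 6-FAM labelling, HpaI digestion and capillary electrophoresis, with bidirectional fitting against DMSO.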

[11] = biological target: Bile acid receptor (Homo sapiens) (UniProt Q96RI1); test: ATG_IR1_CIS: Attagene CIS-FACTORIAL HepG2 Assay for human Nuclear Receptor Subfamily 1 Group H Member 4 (NR1H4), IR1 submotif (AID 2282946); details: IR1 reporter transcription, actives raise or lower the signal
Sequence of Bile acid receptor (Homo sapiens) (Q96RI1 whole entry, looked up): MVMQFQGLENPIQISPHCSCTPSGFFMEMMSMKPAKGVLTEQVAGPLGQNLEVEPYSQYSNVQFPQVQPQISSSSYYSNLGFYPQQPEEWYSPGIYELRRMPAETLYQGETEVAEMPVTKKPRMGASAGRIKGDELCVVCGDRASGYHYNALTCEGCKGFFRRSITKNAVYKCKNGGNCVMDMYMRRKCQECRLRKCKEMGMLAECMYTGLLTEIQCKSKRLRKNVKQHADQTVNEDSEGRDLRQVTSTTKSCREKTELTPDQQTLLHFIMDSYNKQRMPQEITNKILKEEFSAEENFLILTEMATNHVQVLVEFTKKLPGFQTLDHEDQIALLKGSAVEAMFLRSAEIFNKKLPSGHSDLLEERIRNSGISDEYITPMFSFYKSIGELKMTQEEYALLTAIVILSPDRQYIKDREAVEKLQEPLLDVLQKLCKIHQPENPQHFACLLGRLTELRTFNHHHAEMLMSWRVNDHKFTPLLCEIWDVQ
Procedure, shortened: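 Readout: reporter transcript levels by RT-PCR with fluorescent capillary electrophoresis, from HepG2 cells transiently transfected with multiplexed cis-regulated reporters and dosed 24 h. Gain- or loss-of-signal fitted versus DMSO negative control.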

[12] = ATG_GRE_CIS: Attagene CIS-FACTORIAL HepG2 Assay for human Glucocorticoid Response Elements (GRE) (AID 2282947); details: HepG2 GRE cis-reporter, Attagene multiplex mRNA; actives raise or lower the signal
Procedure, shortened: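 HepG2, transient cis-reporter transfection, 24 h. Reporter mRNA: RT-PCR then CE, fluorescence. Fit both directions vs DMSO.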

[13] = ATG_ISRE_CIS: Attagene CIS-FACTORIAL HepG2 Assay for human Interferon Regulatory Factor 1 (IRF1) binding to an Interferon-Stimulated Response Element (ISRE) (AID 2282948); details: HepG2 ISRE cis-reporter (Attagene), mRNA transcription readout; actives raise or lower the signal
Procedure, shortened: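 Endogenous transcription factor activity read as reporter transcript abundance via RT-PCR and capillary electrophoresis. HepG2 cells transiently transfected, 24 h chemical exposure. Gain or loss fitted against DMSO baseline.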

[14] = ATG_M_32_CIS: Attagene CIS-FACTORIAL HepG2 Assay for M32 Transcription Factor (Internal Marker) (AID 2282949); details: HepG2 Attagene cis-factorial M32 reporter, mRNA; actives raise or lower the signal;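 note: background control marker of the multiplexed CIS panel rather than a real target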
Procedure, shortened: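 Transient MRTU transfection of HepG2; 24 h compound treatment; TriZol RNA, oligo(dT) RT, reporter PCR, 6-FAM primer extension, HpaI cut, CE. Gain/loss of signal vs DMSO.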

[15] = ATG_M_06_CIS: Attagene CIS-FACTORIAL HepG2 Assay for M06 Transcription Factor (Internal Marker) (AID 2282950); details: HepG2 Attagene CIS-FACTORIAL M06 internal marker reporter; actives raise or lower the signal
Procedure, shortened: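 Fluorescence-labelled RT-PCR products from cis-promoter reporter units, cut with HpaI and resolved by capillary electrophoresis, give the signal. Cells are human HepG2, dosed for 24 h. Serves as background control, fitted relative to DMSO.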

[16] = biological target: Hepatocyte nuclear factor 6 (Homo sapiens) (UniProt Q9UBC0); test: ATG_HNF6_CIS: Attagene CIS-FACTORIAL HepG2 Assay for human Hepatocyte Nuclear Factor 6 (HNF6) (AID 2282952); details: HepG2 Attagene cis-factorial HNF6 reporter transcription; actives raise or lower the signal
Sequence of Hepatocyte nuclear factor 6 (Homo sapiens) (Q9UBC0 whole entry, looked up, the tested form may be a part): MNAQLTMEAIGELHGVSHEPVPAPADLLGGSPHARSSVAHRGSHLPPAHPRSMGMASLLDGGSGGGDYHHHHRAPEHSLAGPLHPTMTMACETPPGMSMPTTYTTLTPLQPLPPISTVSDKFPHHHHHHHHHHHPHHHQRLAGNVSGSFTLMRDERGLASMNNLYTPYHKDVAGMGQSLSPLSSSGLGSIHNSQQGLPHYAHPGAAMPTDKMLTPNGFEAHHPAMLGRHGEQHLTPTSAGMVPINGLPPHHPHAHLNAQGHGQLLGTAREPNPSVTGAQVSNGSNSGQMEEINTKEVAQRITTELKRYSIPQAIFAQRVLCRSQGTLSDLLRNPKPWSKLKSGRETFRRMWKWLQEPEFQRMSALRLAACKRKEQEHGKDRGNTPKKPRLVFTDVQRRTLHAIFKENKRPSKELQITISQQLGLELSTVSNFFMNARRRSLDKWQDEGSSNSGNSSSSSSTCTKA
Procedure, shortened: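 Readout: fluorescent reporter-transcript fragments resolved by capillary electrophoresis after RT-PCR, reflecting endogenous factor activity in transfected HepG2. Exposure 24 h. Gain or loss of signal fitted bidirectionally against DMSO.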

[17] = biological target: Heat shock factor protein 1 (Homo sapiens) (UniProt Q00613); test: ATG_HSE_CIS: Attagene CIS-FACTORIAL HepG2 Assay for human Heat Shock Transcription Factor 1 (HSE) (AID 2282953); details: HepG2 HSE cis-reporter, Attagene RNA transcription; actives raise or lower the signal
Sequence of Heat shock factor protein 1 (Homo sapiens) (Q00613 whole entry, looked up): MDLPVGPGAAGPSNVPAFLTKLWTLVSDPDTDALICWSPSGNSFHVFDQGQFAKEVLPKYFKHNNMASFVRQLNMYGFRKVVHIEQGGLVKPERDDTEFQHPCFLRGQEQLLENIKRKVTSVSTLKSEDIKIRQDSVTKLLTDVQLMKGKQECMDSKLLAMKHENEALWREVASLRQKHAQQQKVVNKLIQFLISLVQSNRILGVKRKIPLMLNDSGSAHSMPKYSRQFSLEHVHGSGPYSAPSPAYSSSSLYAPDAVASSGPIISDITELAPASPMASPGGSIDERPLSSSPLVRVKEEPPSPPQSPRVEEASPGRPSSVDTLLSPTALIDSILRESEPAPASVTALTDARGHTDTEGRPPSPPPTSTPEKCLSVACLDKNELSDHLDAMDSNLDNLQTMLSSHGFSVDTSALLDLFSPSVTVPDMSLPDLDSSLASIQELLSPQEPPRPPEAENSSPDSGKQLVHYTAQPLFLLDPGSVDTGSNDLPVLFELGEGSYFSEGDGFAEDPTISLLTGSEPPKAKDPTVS
Procedure, shortened: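 After a 24 h incubation with test chemical, transfected HepG2 cells were harvested for RNA; reporter transcripts were measured by RT-PCR and capillary electrophoresis. Values reflect gain or loss of signal relative to DMSO.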

[18] = ATG_MRE_CIS: Attagene CIS-FACTORIAL HepG2 Assay for human Metal Responsive Element (MRE) (AID 2282954); details: HepG2 MRE cis-reporter transcription, Attagene multiplex; actives raise or lower the signal
Procedure, shortened: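 Readout: capillary electrophoresis of 6-FAM-labelled, HpaI-digested RT-PCR reporter products. System: HepG2 cells carrying transient multiplexed cis reporters, dosed 24 h. Analysis: bidirectional fit, DMSO baseline.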

[19] = ATG_PBREM_CIS: Attagene CIS-FACTORIAL HepG2 Assay for human Phenobarbital-responsive Enhancer Module (PBREM) (AID 2282955); details: HepG2 PBREM cis-reporter, Attagene multiplexed transcription; actives raise or lower the signal
Procedure, shortened: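 Measures endogenous factor action on a phenobarbital-responsive enhancer module. HepG2 transiently carrying cis reporters, 24 h treatment, mRNA read-out by RT-PCR plus capillary electrophoresis.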

[20] = biological target: Hypoxia-inducible factor 1-alpha (Homo sapiens) (UniProt Q16665); test: ATG_HIF1a_CIS: Attagene CIS-FACTORIAL HepG2 Assay for human Hypoxia Inducible Factor 1 (HIF1A) (AID 2282951); details: HepG2 Attagene cis-factorial HIF1a reporter transcription; actives raise or lower the signal
Sequence of Hypoxia-inducible factor 1-alpha (Homo sapiens) (Q16665 whole entry, looked up): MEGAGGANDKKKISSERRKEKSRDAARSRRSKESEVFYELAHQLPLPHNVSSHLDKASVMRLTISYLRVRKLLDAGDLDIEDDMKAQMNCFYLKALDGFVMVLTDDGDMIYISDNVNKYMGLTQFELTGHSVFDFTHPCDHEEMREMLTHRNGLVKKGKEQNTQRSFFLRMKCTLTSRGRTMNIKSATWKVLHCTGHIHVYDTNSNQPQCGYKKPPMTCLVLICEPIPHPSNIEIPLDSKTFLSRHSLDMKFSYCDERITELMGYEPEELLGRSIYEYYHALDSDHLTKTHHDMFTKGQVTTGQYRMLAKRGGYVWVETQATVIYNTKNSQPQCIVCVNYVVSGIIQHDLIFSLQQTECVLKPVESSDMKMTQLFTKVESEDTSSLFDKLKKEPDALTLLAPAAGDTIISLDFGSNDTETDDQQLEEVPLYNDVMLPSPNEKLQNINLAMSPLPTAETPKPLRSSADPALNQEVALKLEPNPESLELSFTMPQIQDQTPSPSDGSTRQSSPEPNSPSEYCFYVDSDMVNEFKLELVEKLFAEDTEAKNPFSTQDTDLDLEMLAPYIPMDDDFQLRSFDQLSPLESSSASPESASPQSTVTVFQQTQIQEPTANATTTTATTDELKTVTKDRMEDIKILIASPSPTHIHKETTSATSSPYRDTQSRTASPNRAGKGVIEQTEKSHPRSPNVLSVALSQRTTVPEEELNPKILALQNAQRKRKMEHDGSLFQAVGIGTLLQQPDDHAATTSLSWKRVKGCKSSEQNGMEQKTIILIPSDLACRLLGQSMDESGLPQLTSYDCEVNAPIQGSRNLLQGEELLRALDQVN
Procedure, shortened: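 After 24 h chemical exposure of reporter-transfected HepG2 cells, reporter cDNA was PCR-amplified, labelled by 6-FAM primer extension (2 min 95 C, 20 s 68 C, 10 min 72 C), HpaI-cut (2 h, 37 C) and analysed by CE.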

Measured: AC50

O=C(O)c1cccc(C(=O)O)c1
not listed: [19] | [20]
inactive: all other assays above

Cc1nccn1-c1ccc(Sc2cccc(C3(C(N)=O)CCOCC3)c2)cc1
active: [3] 4.56 µM | [6] 4.05 µM | [8] 3.15 µM | [11] 1.01 µM | [12] 5.85 µM | [13] 7.26 µM | [16] 7.22 µM | [18] 6.89 µM | [19] 3.41 µM
not listed: [20]
inactive: all other assays above

FC(F)(F)COC(OCC(F)(F)F)OCC(F)(F)F
inactive: all assays above

COc1cc(C(C)C)c2c(c1)S(=O)(=O)N(COc1cc(=O)n3cccc(OCCN4CCCCC4)c3n1)C2=O
inactive: [1] | [4] | [5] | [7] | [8] | [10] | [11] | [14] | [19]
active: [2] 12.3 µM | [3] 2.75 µM | [6] 2.02 µM | [9] 14.1 µM | [12] 4.22 µM | [13] 5.08 µM | [15] 12.3 µM | [20] 5.04 µM | [16] 13.9 µM | [18] 9.28 µM

C[C@@H](Oc1ccc(CNC(=O)c2cccnc2Oc2ccc3c(c2)OCO3)c(F)c1)C(=O)O
not listed: [17]
inactive: all other assays above

FC(F)(F)C(F)(F)C(F)(F)C(F)(F)C(F)(F)C(F)(F)I
active: [5] 24 µM and 27.1 µM
inactive: all other assays above

FC(F)C(F)(F)COCC1CO1 (stereo not drawn)
active: [5] 118 µM
inactive: [1] | [2] | [3] | [4] | [5] | [6] | [7] | [8] | [9] | [10] | [11] | [12] | [13] | [14] | [15] | [20] | [16] | [18] | [19]

OC(O)(C(F)C(O)(O)C(F)(F)F)C(F)(F)F
inactive: [1] | [2] | [3] | [4] | [5] | [6] | [7] | [8] | [9] | [10] | [11] | [12] | [14] | [15] | [20] | [16] | [17] | [18] | [19]
active: [5] 150 µM | [13] 27.8 µM and 9.44 µM

OCCC(F)(F)C(F)(F)C(F)(F)C(F)(F)F
not listed: [17] | [20]
inactive: all other assays above

COc1cc2c(c(OC)c1OC)-c1ccc(OC)c(=O)cc1[C@@H](NC(C)=O)CC2
active: [1] 0.592 µM | [11] 0.0925 µM
not listed: [19] | [20]
inactive: all other assays above

Nc1ccn([C@@H]2O[C@H](CO)[C@@H](O)[C@@H]2O)c(=O)n1
active: [5] 6.66 µM
inactive: all other assays above

Cc1cccc(O)c1C
active: [5] 59.3 µM and 59.6 µM | [11] 23.7 µM
inactive: [1] | [2] | [3] | [4] | [6] | [7] | [8] | [9] | [10] | [11] | [12] | [13] | [14] | [15] | [20] | [16] | [17] | [18] | [19]
